Screening results deposited in PubChem by several laboratories.
The list is not random: actives were taken first. Their share in the collection is about 4.1%.
IDE cell activ – activators of human insulin-degrading enzyme in cells | 340,000 compounds, 0.073% hits | AID 493087 | P14735 | activation, % at 5.96 µM | HEK cells, FAbeta-B cleavage, fluorescence polarization; 0% vehicle, 100% cell-free pure enzyme wells;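 active means activation above the mean of all tested compounds plus 3 SD, set per screening campaign, cut at about 17% in these data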
ALR H2O2 inh – inhibitors of human sulfhydryl oxidase ALR; AID 485317; 290,000 compounds, 3.8% hits; purified ALR, DTT oxidation, H2O2 HRP-luminol luminescence; P55789; inhibition, % (no concentration beside the values);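 active means mean replicate inhibition above about 79%, with every replicate also reaching it, limit read from the data; inconclusive means only one of the two criteria met; inactive means mean below limit and not every replicate reaching it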
Target sequence (P55789 whole entry, looked up): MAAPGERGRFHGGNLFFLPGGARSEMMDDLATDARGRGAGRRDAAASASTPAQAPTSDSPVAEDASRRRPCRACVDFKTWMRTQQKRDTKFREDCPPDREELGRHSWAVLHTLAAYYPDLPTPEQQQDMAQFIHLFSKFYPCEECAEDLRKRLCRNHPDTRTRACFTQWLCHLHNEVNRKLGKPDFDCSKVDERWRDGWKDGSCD
CaV13 FRET inh – Disruptors of the CACNA1D IQ motif to Ca2+-dependent inactivation inhibitor domain association, primary screening, Förster resonance energy transfer in intact living …. HEK cells, CFP/YFP FRET ICDI-IQ, plate reader, 10 min; percent FRET-ratio fall versus neutral wells. inhibition, % at 12.3 µM. 340,000 compounds, 0.098% hits. AID 743397;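 active means mean replicate inhibition of at least 30% and at least 1% of replicates passing that level; inconclusive means only one of the two criteria is met; inactive means neither criterion is met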
PfM18AAP inh-1 – blocks P. falciparum M18 aspartyl aminopeptidase; recombinant PfM18AAP, H-Glu-NHMec fluorogenic cleavage; inhibition, % at 7.35 µM; 290,000 compounds, 1.2% hits;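 active means inhibition above the campaign mean inhibition over all tested compounds plus 3 SD, cut at about 28% in these data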
IDE cell inh – inhibitors of human insulin-degrading enzyme in cells; AID 434962; inhibition, % at 5.59 µM; P14735; 320,000 compounds, 0.41% hits; HEK cells, FAbetaB cleavage, fluorescence polarization;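 active means percent inhibition above the average of all tested compounds plus 3 SD, set per screening campaign, cut at about 16% in these data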;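 further: IDE supplied by intact live HEK cells; FP after avidin binding of uncleaved biotin substrate so inhibition keeps polarization high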
PolyA inh – inhibitors of polyadenylation in S. cerevisiae; S. cerevisiae SKY197-pL101 polyadenylation reporter, beta-gal luminescence; efflux-impaired pdr1/pdr3 knockout yeast; score 100 = 6 SD above DMSO; activity score, % at 12 µM; 300,000 compounds, 0.02% hits; AID 1875;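 active means lowest replicate activity score at least 50, where 100 means six control SD above control mean; inconclusive means lowest score under 50 but half or more replicates reach 50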;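 further: yeast exposed to compound for 9 h at 30 °C; higher score means more reporter readthrough which indicates perturbed polyadenylation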
PfM18AAP inh-2 – PfM18AAP inhibition, confirmation; shares compounds with PfM18AAP inh-1; recombinant PfM18AAP, H-Glu-NHMec fluorogenic cleavage; inhibition, % at 7.35 µM; 2,400 compounds, 28% hits; AID 2170;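 active means mean inhibition over replicate wells above the hit cutoff set for the earlier primary screen, cut at about 29% in these data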
CTSL1 confirm – Cathepsin L (human) inhibition, confirmation | shares compounds with PfM18AAP inh-1 | AID 2178 | 2,400 tested, under 10 active | purified cathepsin L1, Z-Leu-Arg-MCA fluorescence | inhibition, % at 5.96 µM;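 active means average inhibition across replicates above the hit cutoff set in the earlier primary screen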
Target sequence (P07711 whole entry, looked up): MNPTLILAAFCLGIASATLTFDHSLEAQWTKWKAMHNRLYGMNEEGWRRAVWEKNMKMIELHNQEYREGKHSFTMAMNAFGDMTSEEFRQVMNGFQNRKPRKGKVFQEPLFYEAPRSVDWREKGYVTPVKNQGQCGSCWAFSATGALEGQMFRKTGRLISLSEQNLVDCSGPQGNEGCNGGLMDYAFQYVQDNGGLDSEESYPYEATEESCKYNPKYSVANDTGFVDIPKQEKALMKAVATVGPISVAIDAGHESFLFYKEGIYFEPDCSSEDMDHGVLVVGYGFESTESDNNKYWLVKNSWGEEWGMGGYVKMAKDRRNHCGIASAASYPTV
Numbers stand for hits; n = inactive; u = inconclusive; x = no result given.

SMILES | IDE cell activ | ALR H2O2 inh | CaV13 FRET inh | PfM18AAP inh-1 | IDE cell inh | PolyA inh | PfM18AAP inh-2 | CTSL1 confirm
Nc1ncnc(Sc2ncccn2)c1[N+](=O)[O-] | n | x | n | 33.7 | x | n | n | n
C/C(=N\Nc1nc(C)cc(-c2ccccc2)n1)c1ccccc1 | n | n | n | n | n | n | x | x
N#Cc1c(NC(=O)/C=C/c2ccco2)sc2c1CCCC2 | n | n | n | n | n | n | x | x
COc1ccc(/C=N/NC(=O)c2cc[n+]([O-])cc2)cc1 | n | x | n | n | n | n | x | x
Cc1ccc(NC(=O)c2sc3nc(N4CCOCC4)c4c(c3c2N)CC(C)(C)OC4)cc1 | n | n | n | 39 | n | n | n | n
Cc1ccc2nc3c(cc(C(=O)NCC4CCCO4)c(=N)n3CCCOC(C)C)c(=O)n2c1 (stereo not drawn) | n | x | n | n | n | x | x | x
COc1cc(/C=N/Nc2nc(C)cc(=O)[nH]2)cc(OC)c1O | n | x | n | 42 | n | n | n | n
C[C@H]1Cn2cnc(C(=O)Nc3ccccc3)c2C(=O)N1 | x | x | n | x | x | x | x | x
O=C(NNC(=S)NC(=O)c1ccccc1[N+](=O)[O-])c1ccccc1O | x | n | n | 42.6 | n | n | n | n
COC(=O)c1cc(Nc2cc(C)c3ccc(O)cc3n2)cc(C(=O)OC)c1 | n | n | n | n | n | n | x | x
COc1ccccc1CC(=O)NCc1csc(-c2cccs2)n1 | x | n | n | n | n | n | x | x
Cc1ccc2sc(NNC(=O)C3=COCCO3)nc2c1C | n | 98.9 | n | 32.5 | n | n | n | n
COc1ccccc1-c1cc(C(F)(F)F)nc(S(=O)(=O)CCCC(=O)N2CCOCC2)n1 | n | x | x | n | n | n | x | x
O=c1oc2c(CN3CCOCC3)c(O)ccc2c2c1CCC2 | n | n | n | n | n | x | x | x
Oc1ccc(/C=N/NC(=S)N/N=C/c2ccc(O)cc2)cc1 | n | x | n | 34.5 | n | n | n | 19.3
O=C(CSc1ncn[nH]1)N1N=C2/C(=C/c3ccco3)CCCC2C1c1ccco1 (stereo not drawn) | n | n | n | 36.2 | n | n | n | n
Cc1sc2c(c1C)C(=O)NC(c1cccc(O)c1)N2 (stereo not drawn) | x | x | x | 49.1 | n | n | n | n
Cn1cc2cc([N+](=O)[O-])ccc2n1 | n | n | n | n | n | n | x | x
N#CC1=C(SCC(=O)Nc2cccc3cccnc23)NC(=O)C(C#N)C12CCCCC2 (stereo not drawn) | n | n | n | n | n | n | x | x
O=C(CCc1ccc(O)c(O)c1)N/N=C/c1ccc2c(c1)OCO2 | n | 95 | x | 79 | n | n | 50 | n
COc1cccc(C2NC(C)(C(=O)O)C3C(=O)N(C(C)C)C(=O)C23)c1O (stereo not drawn) | n | n | n | n | n | n | x | x
CCN(C(=O)CSc1nc(C)c(C)c(C)n1)C1CCS(=O)(=O)C1 (stereo not drawn) | n | n | n | x | n | x | x | x
COC(=O)CCN(c1ccccc1)S(=O)(=O)c1cc(-c2cc(C)no2)ccc1C | n | n | n | n | n | n | x | x
COc1ccc(/C=N/Nc2nc(C(=O)O)cs2)cc1 | n | n | n | 34 | n | n | n | n
CSc1nc(=S)c2[nH]c(=S)[nH]c2[nH]1 | n | 99 | n | 46 | x | n | 40 | n
SMILES | IDE cell activ | ALR H2O2 inh | CaV13 FRET inh | PfM18AAP inh-1 | IDE cell inh | PolyA inh | PfM18AAP inh-2 | CTSL1 confirm
CN(C)S(=O)(=O)c1cccc(NC(=S)N/N=C/c2ccc(O)c(O)c2O)c1 | n | x | n | 49 | x | n | 40 | n
CSc1cccc(NC(=O)CNC(=O)c2ccc3c(c2)OCO3)c1 | n | n | n | x | n | n | x | x
O=C(CSC1=NCCN1)C1COc2ccccc2O1 (stereo not drawn) | n | 92.9 | n | 41.8 | n | n | n | n
Fc1ccccc1NC(=S)Nn1cnnc1 | n | n | n | 75 | n | n | 54 | n
CCN(CC)c1ccc(N=Cc2ccc(N(CC)CC)cc2O)cc1 | n | n | n | 43 | n | n | n | n
O=C(NNc1nc2c(F)cccc2s1)C1=COCCO1 | n | 99.6 | n | 43.5 | n | n | n | n
N#Cc1ccc(-c2ccccc2)nc1SCC(=O)c1cc2ccccc2oc1=O | n | n | n | 34 | n | n | n | n
CN(C)CCCN1C(=O)c2cccc3c(Br)ccc(c23)C1=O | n | n | n | n | n | n | x | x
Fc1ccc(-c2nc3ccncc3[nH]2)cc1 | n | n | n | n | n | n | x | x
O=C(CSc1nc(N2CCOCC2)nc(N2CCOCC2)n1)Nc1ccc(Cl)cc1Cl | n | n | n | n | n | n | x | x
CCc1nnc(NC(=O)CSc2nnc(CNC(=O)c3cc(OC)c(OC)c(OC)c3)o2)s1 | n | n | n | 41 | n | n | n | n
O=C(NNC(=S)NC(=O)c1cccnc1)c1ccccc1 | n | n | n | n | n | n | x | x
COc1ccc(C(NC(=O)C2CCN(CCCOc3ccccc3)CC2)c2cccs2)cc1 (stereo not drawn) | x | x | n | x | x | x | x | x
COc1ccc(C(=O)NCc2nnc(SCC(=O)Nc3nnc(C)s3)o2)cc1OC | n | n | n | 47 | n | n | n | n
CC(C)n1c(=S)[nH]c2c1c(=O)[nH]c(=O)n2C | n | n | n | 36 | n | n | 29 | n
CCOC(=O)c1sc(NC(=O)CS(=O)(=O)c2ccc(C)cc2)nc1C | n | x | n | n | n | n | x | x
O=C1C2C3C=CC(C3)C2C(=O)N1CCN1CCN(S(=O)(=O)/C=C/c2ccccc2)CC1 (stereo not drawn) | n | n | n | n | n | n | x | x
Cc1cc(C)nc(SSc2nc(C)cc(C)n2)n1 | n | x | n | 60.7 | n | n | n | n
COc1cccc(/C=N/NC(=O)N/N=C/c2cccc(OC)c2O)c1O | n | n | n | 33.5 | n | n | n | n
COc1ccc(S(=O)(=O)N2CCOCC2)cc1NC(=O)c1ccc2c(c1)OCCO2 | n | n | n | n | n | n | x | x
CNC[C@H]1OCc2cnnn2CCCC(=O)N([C@@H](C)CO)C[C@@H]1C | x | x | n | x | x | x | x | x
O=[N+]([O-])c1ccc(Nc2nc(N/N=C/c3cccc(F)c3)nc(N3CCCC3)n2)cc1 | n | n | n | 43.8 | n | n | n | n
O=C(C1CCN(S(=O)(=O)c2cccc3cccnc23)CC1)N1CCN(Cc2ccccc2)CC1 | n | x | n | x | n | x | x | x
COc1ccc(N(C(=O)CSCC(=O)Nc2cc(C)on2)C(C(=O)NC2CCCCC2)c2ccc(O)c(O)c2)cc1 (stereo not drawn) | n | 85.0 | n | 60.5 | n | n | 48.2 | n
CC(=O)c1cc(NC(=O)c2cccc(C(F)(F)F)c2)c(=O)oc1/C=C/N(C)C | n | n | n | n | n | n | x | x
CC1(C)Cc2c(c(N3CCCC3)nc3sc(C(=O)Nc4ccccc4)c(N)c23)CO1 | n | n | n | n | n | n | x | x
COC(=O)c1c(-c2ccccc2)csc1NC(=O)c1ccco1 | n | n | x | n | n | n | x | x
CCOc1ccc2nc(NC(=O)c3ccc(OCC4CCCO4)cc3)sc2c1 (stereo not drawn) | n | n | n | n | n | n | x | x
